{"source": "PubChem BioAssay (NCATS)", "note": "Inconclusive results are not listed. Calls of active or inactive are those of the source. Calls come from the whole dose curve; as a rule, active = well fitted cell-killing curve with a large enough effect; inconclusive = small, poorly fitted or top-dose-only effect; inactive = flat fitted curve, though single readings scatter. % is set by controls: 0 for no effect and ±100 for the full control effect."}
{"assay": "qHTS assay to identify small molecule inhibitors of chordoma cells - UCH-2 (AID 1259356)", "details": "UCH-2 chordoma viability, CellTiter-Glo ATP luminescence, 48 h; series mostly up to 46.1 µM; activity change, negative = inhibition: at the top concentration", "excerpt": "NIH Chemical Genomics Center [NCGC]\nChordoma is a rare and slow growing tumor that can occur anywhere along the spine, from the base of the skull to the tailbone. Current treatment options for chordoma is surgery and radiation therapy for those who are not candidates for surgery. But chordomas tend to return in the same location or surrounding areas of the original tumor after surgery and/or radiation. Chemotherapy can slow down the progression of the tumor. As chordoma is slow growing, the general cytotoxic agents that kill fast growing cells are ineffective, and some patients have been reported to respond to molecularly targeted drugs.\nNCATS Pharmaceutical Collection (NPC) containing approximately 3000 clinically approved and investigational drugs were used to screen at 15 concentrations in a chordoma cell lines, UCH-2, to identify small molecule compounds that can inhibit chordoma cell growth.\nNCGC Assay Protocol Summary:\nHuman chordoma cell line UCH-2 was dispensed at 800 per well in 4uL of culture medium into white solid bottom 1536-well plates (Corning Life Sciences, Corning, NY) using a Multidrop Combi (Thermo Scientific, Waltham, MA) dispenser. The assay plates were incubated at 37 C and 5% CO2 for an overnight, and then 23nL of compounds dissolved in DMSO and positive control were transferred using a Pintool station (Wako, San Diego, CA). Compound treatment was followed by the addition of 1uL of the combination compounds (1uM Auranofin, 500nM each of Camptothecin, Doxorubicin, Rubitecan, and Topotecan) and assay medium to each well of the assay plates using Flying Reagent Dispenser (FRD, Aurora Discovery, San Diego, CA). The assay plates were incubated at 37 C and 5% CO2 for 48hr. Then 5uL of CellTiter-Glo reagent (Promega Corporation, Madison, WI) was added to each well of the assay plates using FRD. After 30min incubation at room temperature, the luminescence signal was quantified using a ViewLux plate reader (PerkinElmer, Shelton, CT)."}
{"smiles": "NC(N)=Nc1nc(CSCC/C(N)=N/S(N)(=O)=O)cs1", "activity change, negative = inhibition": "-7.3% (inactive)"}
{"smiles": "CCCCC1C(=O)N(c2ccccc2)N(c2ccccc2)C1=O", "outcome": "inactive"}
{"smiles": "Cc1cnc(C(=O)O)c[n+]1[O-]", "outcome": "inactive"}
{"smiles": "CC1=C(/C=C/C(C)=C/C=C/C(C)=C/C(=O)Nc2ccc(O)cc2)C(C)(C)CCC1", "activity change, negative = inhibition": "-21.1% (inactive)"}
{"smiles": "O=C(O)c1cc(-c2ccccc2)nc2ccccc12", "activity change, negative = inhibition": "2.38% (inactive)"}
{"smiles": "CC(C)NCC(O)COc1cccc2[nH]ccc12", "note": "(centres undefined)", "activity change, negative = inhibition": "6.92% (inactive)"}
{"smiles": "CCN(CC)CCNC(=O)c1ccc(N)cc1", "activity change, negative = inhibition": "7.64% (inactive)"}
{"smiles": "CCOC(=O)O[C@]1(C(=O)OCCl)CC[C@@H]2[C@H]3CCC4=CC(=O)C=C[C@]4(C)[C@@H]3[C@@H](O)C[C@@]21C", "activity change, negative = inhibition": "8.64% (inactive)"}
{"smiles": "C[C@@H](O)[C@H]1C(=O)N2C(C(=O)O)=C(S[C@@H]3CN[C@H](C(=O)N(C)C)C3)[C@H](C)[C@H]12", "activity change, negative = inhibition": "4.65% (inactive)"}
{"smiles": "O=C(O)Cc1cccc2ccccc12", "activity change, negative = inhibition": "5.84% (inactive)"}
{"smiles": "O=c1[nH]cnc2c1ncn2[C@H]1CC[C@@H](CO)O1", "activity change, negative = inhibition": "1.55% (inactive)"}
{"smiles": "CC(=O)c1ccc(S(=O)(=O)NC(=O)NC2CCCCC2)cc1", "activity change, negative = inhibition": "2.91% (inactive)"}
{"smiles": "CC(=O)CCCCn1c(=O)c2c(ncn2C)n(C)c1=O", "activity change, negative = inhibition": "2.96% [at 20.6 µM] (inactive)"}
{"smiles": "CCn1cc(C(=O)O)c(=O)c2ccc(C)nc21", "activity change, negative = inhibition": "9.57% (inactive)"}
{"smiles": "COC(=O)[C@@H]1[C@H]2C[C@H]3c4[nH]c5ccccc5c4CCN3C[C@@H]2CC[C@@H]1O", "activity change, negative = inhibition": "-0.076% (inactive)"}
{"smiles": "CC(C)(C)c1ccc(C(O)CCCN2CCC(C(O)(c3ccccc3)c3ccccc3)CC2)cc1", "note": "(centres undefined)", "outcome": "inactive"}
{"smiles": "CN(C)CCC(c1ccccc1)c1ccccn1", "note": "(centres undefined)", "activity change, negative = inhibition": "4.11% (inactive)"}
{"smiles": "C[N+]1(C)[C@@H]2CC(OC(=O)[C@H](CO)c3ccccc3)C[C@H]1[C@H]1O[C@@H]12", "note": "(some centres undefined)", "activity change, negative = inhibition": "2.33% (inactive)"}
{"smiles": "Clc1ccc(Cn2c(CN3CCCC3)nc3ccccc32)cc1", "activity change, negative = inhibition": "14.9% [at 20.6 µM] (inactive)"}
{"smiles": "CC(=O)N[C@@H](CS)C(=O)O", "activity change, negative = inhibition": "-0.503% (inactive)"}
{"smiles": "CCCNC(=O)NS(=O)(=O)c1ccc(Cl)cc1", "activity change, negative = inhibition": "-0.837% (inactive)"}
{"smiles": "OC[C@@H](O)[C@H](O)[C@H](O)[C@@H](O)CO", "outcome": "inactive"}
{"smiles": "C[N+](C)(C)CCCCCC[N+](C)(C)C", "activity change, negative = inhibition": "13.1% (inactive)"}
{"smiles": "O=C(NCCN1CCOCC1)c1ccc(Cl)cc1", "activity change, negative = inhibition": "-10.5% (inactive)"}
{"smiles": "O=C1NC(=O)C(c2ccccc2)(c2ccccc2)N1", "activity change, negative = inhibition": "-6.9% (inactive)"}
{"smiles": "CC1(C)O[C@H]2C[C@@H]3[C@H]4CCC5=CC(=O)C=C[C@]5(C)[C@@]4(F)[C@@H](O)C[C@]3(C)[C@]2(C(=O)CO)O1", "activity change, negative = inhibition": "10.6% (inactive)"}
{"smiles": "CC(C(=O)O)c1ccc(-c2ccccc2)c(F)c1", "note": "(centres undefined)", "activity change, negative = inhibition": "19.7% [at 20.6 µM] (inactive)"}
{"smiles": "CCN1CCC[C@H]1CNC(=O)c1cc(S(N)(=O)=O)ccc1OC", "activity change, negative = inhibition": "1.29% (inactive)"}
{"smiles": "CC(=O)O[C@]1(C(C)=O)CC[C@H]2[C@@H]3C=C(Cl)C4=CC(=O)[C@@H]5C[C@@H]5[C@]4(C)[C@H]3CC[C@@]21C", "activity change, negative = inhibition": "2.86% (inactive)"}
{"smiles": "Cc1cccc(C)c1OCC(C)N", "note": "(centres undefined)", "activity change, negative = inhibition": "0.136% (inactive)"}
{"smiles": "COCCCCC(=NOCCN)c1ccc(C(F)(F)F)cc1", "activity change, negative = inhibition": "2.31% (inactive)"}
{"smiles": "CCN(CC)CCOC(=O)c1ccc(N)cc1", "activity change, negative = inhibition": "2.7% [at 20.6 µM] (inactive)"}
{"smiles": "NCCS", "activity change, negative = inhibition": "-20.9% (inactive)"}
{"smiles": "O=C1NCC2(CCN(CCc3ccccc3)CC2)O1", "activity change, negative = inhibition": "3% (inactive)"}
{"smiles": "CC/C(=C(\\c1ccccc1)c1ccc(OCCN(C)C)cc1)c1ccccc1", "activity change, negative = inhibition": "-20.9% (inactive)"}
{"smiles": "COc1ccccc1N1CCN(CCCNc2cc(=O)n(C)c(=O)n2C)CC1", "outcome": "inactive"}
{"smiles": "O=C(O)CCc1nc(-c2ccccc2)c(-c2ccccc2)o1", "activity change, negative = inhibition": "10.3% (inactive)"}
{"smiles": "CCN(CC)C(=O)c1ccc(O)c(OC)c1", "outcome": "inactive"}
{"smiles": "CC[C@]1(O)C[C@@H]2CN(CCc3c([nH]c4ccccc34)[C@@](C(=O)OC)(c3cc4c(cc3OC)N(C)[C@H]3[C@@](O)(C(=O)OC)[C@H](OC(C)=O)[C@]5(CC)C=CCN6CC[C@]43[C@@H]65)C2)C1", "outcome": "inactive"}
